Among the data in PubChem BioAssay are inhibition values, retold here.

Molecules are shown by their SMILES. Calls of active or inactive are those of the source. The rule behind the calls is not given here.

For this assay, the target named is Pantothenate synthetase (Mycobacterium tuberculosis (strain ATCC 25618 / H37Rv)) (UniProt P9WIL5). The assay can be described thus: Recombinant Mtb pantothenate synthetase (PanC) inhibitors, coupled enzyme, confirmatory (AID 375).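 Note: 0% = full reaction with vehicle and 100% = no enzyme background.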 To be noted: coupled enzyme assay; at 10 µM, hits give high values.
Pantothenate synthetase (Mycobacterium tuberculosis (strain ATCC 25618 / H37Rv)), sequence (P9WIL5 whole entry, looked up): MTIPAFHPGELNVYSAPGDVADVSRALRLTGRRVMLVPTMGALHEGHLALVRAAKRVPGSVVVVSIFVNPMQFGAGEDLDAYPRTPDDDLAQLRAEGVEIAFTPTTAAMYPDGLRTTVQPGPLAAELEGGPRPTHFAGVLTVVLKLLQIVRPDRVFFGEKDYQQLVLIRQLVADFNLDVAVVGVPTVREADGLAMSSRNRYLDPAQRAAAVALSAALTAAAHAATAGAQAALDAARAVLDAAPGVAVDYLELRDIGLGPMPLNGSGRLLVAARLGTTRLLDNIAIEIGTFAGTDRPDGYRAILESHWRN
With `c1ccc2nc(-c3nc4ccccc4[nH]3)ccc2c1`, the inhibition is 0% (inactive). Regarding `COc1ccc2c(=O)c3c(=O)n(Cc4ccco4)c(-c4cc(OC)c(OC)c(OC)c4)nc3oc2c1`, the inhibition was 5% (inactive). In the case of `O=C(NCCSc1c[nH]c2ccccc12)c1ccc(Br)o1`, the inhibition was 1% (inactive). In the case of `Cc1nc(SCC(=O)N2CCC(C(N)=O)CC2)n[nH]1`, the inhibition is 0% (inactive). As to `Cc1ccccc1NC(=O)NCCCN1CCN(C2CCCCC2)CC1`, the inhibition was 0% (inactive). As to `COc1ccc(OC)c(C2C3=C(CCCC3=O)Nc3c2c(=O)n(C)c(=O)n3C)c1` (stereo not given), the inhibition is 0% (inactive).

For `CC(OC1=CC(=O)CCC1)C(=O)c1ccccc1` (stereo not given), the inhibition is 2% (inactive). As for `Cc1ccc(S(=O)(=O)N2CCCC(c3nnc4n3-c3ccccc3SC4)C2)cc1` (stereo not given), the figure is 9% (inactive); as for `O=C(NCc1cccnc1)c1ccc2c(c1)OCO2`, 0% (inactive). To `CC1CCCCC1NC(=O)Cn1ncc2ccccc21` (stereo not given) belongs 0% (inactive); to `Nc1nnc(SCCOc2ccccc2)s1`, 3% (inactive). To `CC(C)C1Cc2c(C#N)c(N)sc(=S)c2CO1` (stereo not given) belongs 2% (inactive); to `Cc1cc(O)c(C2(C(F)(F)F)NCCNC2=O)cc1C` (stereo not given), 5% (inactive).

For the compound `COC(=O)CSc1ncccc1-c1nc2ccccc2[nH]1`, the inhibition was 0% (inactive).

With `COc1cccc(OC)c1OCCN1CCN(C(=O)c2ccco2)CC1`, the inhibition was 0% (inactive). As for `Cc1ccc(Nc2cc(C)nc3ncnn23)c(Cl)c1`, the figure is 0% (inactive).

Take `CCOC(=O)N1CCC(N2C(=O)c3ccccc3C2Nc2ccccc2C)CC1` (stereo not given): the inhibition is 4% (inactive). Take `COCCNC(=O)C1CCCN(c2ncccn2)C1` (stereo not given): the inhibition was 0% (inactive).

As for `N#CCCN1CCN(S(=O)(=O)c2ccc(S(=O)(=O)NC3CCCCC3)cc2)CC1`, the inhibition was 0% (inactive). As for `COc1cccc(-c2nnc(SCC(N)=O)n2-c2ccc(Cl)cc2)c1`, the inhibition was 0% (inactive). To `COc1cc2c3c(c1)/C(=C1/SC(NC(C)=O)=NC1=O)C(=O)N3C(C)(C)C=C2C` belongs 0% (inactive); to `COc1ccc(OC)c(S(=O)(=O)N2CCN(c3c(C)cccc3C)CC2)c1`, 1% (inactive). To `COc1ccccc1-n1cnc2cc(NS(=O)(=O)c3ccccc3)ccc21` belongs 0% (inactive).

For `CCOC(=O)Cc1nnc(Nc2cccc(O)c2)c2ccccc12`, the inhibition was 9% (inactive). As for `CCN(CC)S(=O)(=O)c1cccc2c(N(C)C)cccc12`, the figure is 0% (inactive); as for `CC(C)(C)C(=O)/C=C(\N)c1ccccn1`, 2% (inactive). In the case of `COc1cccc(OC)c1C(=O)Nc1cccc(C(C)=O)c1`, the inhibition was 2% (inactive). To `Cc1cc(C)cc(N2C(=O)CC(N3CCOCC3)C2=O)c1` (stereo not given) belongs 0% (inactive); to `CC1(C2(O)CC(c3ccccc3)ON2)CCCCC1` (stereo not given), 2% (inactive); to `COC(=O)Nc1sc2c(c1C(=O)N1CCOCC1)CCC(C)C2` (stereo not given), 0% (inactive). As for `COc1ccccc1N1CCN(C(=O)c2cc(-c3ccc(Cl)c(Cl)c3)on2)CC1`, the figure is 0% (inactive); as for `COC(=O)c1ccc(-c2nn(C)c(=O)c3ccccc23)cc1`, 0% (inactive); as for `CON(C)c1nc(Oc2ccc(=O)[nH]n2)nc(N(C)C)n1`, 1% (inactive). On to `O=C(O)c1cccc(S(=O)(=O)N2CCOCC2)c1`, for which the inhibition is 2% (inactive). To `CCc1cccc(NC(=O)CN(C)S(=O)(=O)c2cccc3nsnc23)c1` belongs 12% (inactive); to `O=S(=O)(Nc1cccc2ncccc12)c1cccs1`, 6% (inactive). In the case of `Cc1ccccc1CN1CCNC1=O`, the inhibition is 0% (inactive).

Regarding `COc1cc(-c2nn3c(-c4cccnc4)nnc3s2)cc(OC)c1OC`, the inhibition was 6% (inactive).

Turning to `COc1ccc(C2C3=C(OC(C)=O)c4ccccc4C3=Nc3c2c(=O)n(C)c(=O)n3C)cc1` (stereo not given), the inhibition was 2% (inactive). As for `Cc1ccc(F)cc1NC(=O)C1CCCN(c2ncccn2)C1` (stereo not given), the inhibition is 7% (inactive).
